# Only some compounds are listed: those with a hit (about 12% of all), similar ones and a draw of the others.
# JMJD2A Tudor inh – JMJD2A Tudor domain (human) inhibition | O75164 | AlphaScreen JMJD2A-Tudor / H3K4me3 peptide binding | Potency, µM (doses to about 114 µM), without a hit: top-dose activity change, negative = inhibition, hits mostly inhibitors | 4.4% of 390,000 active; further: on the % scale 0 is the no-effect control and ±100 the full control effect; nearly all actives have a fitted effect of over 50% in size
# BAZ2B inh – blocks human BAZ2B; AlphaScreen BAZ2B-H3K14Ac peptide displacement; Q9UIF8; Potency, µM (highest dose often 114 µM), for the others: at the highest dose activity change, negative = inhibition, hits mostly inhibitors; 4.4% of 360,000 active; further: on the % scale 0 is the no-effect control and ±100 the full control effect; nearly all actives have a fitted effect of over 60% in size
#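 AlphaScreen displacement: compounds (up to 110uM) incubated 30 min at room temperature with a preformed 50 nM BAZ2B/50 nM biotinylated H3K14Ac peptide complex in PBS pH 7.4 with Tween-20. Donor and acceptor beads at 10 ug/mL final added, 20 min light-protected before reading.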
# L3MBTL1 inh – blocks human L3MBTL1. Q9Y468. AlphaScreen L3MBTL1–H3K9me1 peptide binding. Potency, µM (titrated, usually from 57.1 µM), for the others: top-dose activity, negative = inhibition, most hits filed as inhibitors. 0.66% of 230,000 active; further: on the % scale 0 is the no-effect control and ±100 the full control effect; nearly all actives have a fitted effect of over 60% in size
#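 Read-out is AlphaScreen signal from streptavidin donor and nickel chelate acceptor beads (10 ug/mL final each) bridging L3MBTL1 (50 nM) and biotinylated K9-monomethylated H3(1-15) peptide (75 nM), after 30 min compound exposure at room temperature.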
# Sfp PPTase inh – Sfp phosphopantetheinyl transferase inhibition; Q9F4F7; Biochemical Sfp PPTase activity, qHTS; Potency, µM, inactives show largest response in the series, negative = inhibition, actives largely listed as inhibitors; 3.5% of 310,000 active; AID 1490;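 further: the enzyme is Sfp with the accession as filed and its product quenches rhodamine fluorescence; 0% = enzyme reaction without inhibitor and -100% = no enzyme wells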
#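 Sfp 15 nM + cpd, 15 min RT; start w/ rhodamine-CoA 5 uM, BHQ-2-YbbR 12.5 uM (final); 50 mM Hepes pH 7.6, 10 mM MgCl2, 0.01% NP-40, 0.01% BSA; read 525/598 nm at 0 and 30 min.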
# G9a block – inhibitors of human histone lysine methyltransferase G9a. Potency, µM (titrated, usually from 102 µM), for inactives: at the highest dose activity, negative = inhibition, actives largely listed as inhibitors. Q96KQ7. G9a H3K9 monomethylation, AlphaScreen, 2 h. 8.8% of 350,000 active; further: on the % scale 0 is the no-effect control and ±100 the full control effect; nearly all actives have a fitted effect of over 75% in size
#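 AlphaScreen read-out: biotin-H3K9 peptide (500 nM) methylation by 20 nM enzyme with 20 uM SAM, 2 h at room temperature after 15 min compound preincubation; anti-monomethyl H3K9 antibody plus donor/acceptor beads, 10 min dark.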
# HP1b binding inh – blocks HP1-beta chromodomain binding to methylated histone tails. P83916. AlphaScreen HP1-beta / biotin-H3K9me3 peptide binding. Potency, µM (doses to about 114 µM), without a hit: top-dose activity change, negative = inhibition, hits mostly inhibitors. 0.56% of 390,000 active. AID 540317; further: nearly all actives have a fitted effect of over 70% in size
#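 AlphaScreen: HP1-beta (50 nM) preformed 30 min with biotin-H3(1-18)K9me3 peptide (50 nM) in PBS pH 7.4, 0.01% Tween-20. Compound added for 30 min at RT, then streptavidin donor/nickel chelate acceptor beads (10 ug/mL) for 30 min.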
# * = called active by the depositor; ? = inconclusive; nt = not tested or not shown; ! = repeats disagree; [ ] = dose if it differs, or a comment. The call rests on the fitted dose curve; in most records, active means well fitted curve in the direction sought with a large enough effect; inconclusive means small, poorly fitted or top-dose-only effect, or another doubt; inactive means no such curve, though single readings can be large; an effect the other way counts as inactive or inconclusive. Potency means the concentration at half of the fitted maximal effect.
SMILES,JMJD2A Tudor inh,BAZ2B inh,L3MBTL1 inh,Sfp PPTase inh,G9a block,HP1b binding inh
CC1CCC(N2CCN(C(=O)COc3ccccc3)CC2)CC1 (configuration not stated),4µM*,50µM*,nt,-23%,11µM*,-18%
Cc1cccc(NC(=O)CSc2ccc(-c3ccco3)nn2)c1,-10%,-25%,-9%,?,28µM*,23%
COc1ccc(CC2NCCc3cc(OC)c(OC)cc32)cc1OC (configuration not stated),nt,nt,nt,9%,nt,nt
S=c1[nH]c2cc(Br)cnc2[nH]1,20µM*,-24%,-5%,22µM*,3.2µM*,?
COc1ccc(CC2NC[C@H](O)[C@H]2OC(C)=O)cc1 (some centres not stated),nt,nt,nt,10%,-10%[2.33 µM],nt
CCN1CCN(Cc2cc(Br)cc(OC)c2O)CC1,-22%,12%,4%,10%,?,25%
C/C(=N\NC(=O)c1ccccc1)c1c(O)n(Cc2ccccc2)c(=O)[nH]c1=O,-9%,-9%,nt,1%,-25%,31%
O=C1C(=Cc2ccccc2)N2CCC1CC2,-8%,nt,nt,nt,nt,33%
O=C(CF)NC(Nc1cccc2cccnc12)C(Cl)(Cl)Cl (configuration not stated),-2%,-1%,7%,18%,-47%,17%
CC/C(=N\Nc1ccccc1)c1c(O)n(-c2ccccc2)c(=O)[nH]c1=O,-12%,-23%,-1%,7%,40µM*,55%
C=C[C@H](Cc1ccccc1)N(Cc1ccccc1)S(=O)(=O)N(Cc1ccccc1)[C@H](C=C)Cc1ccccc1,14%,nt,12%,nt,nt,72%
O=C(O)c1ccccc1SCC(=O)N1c2ccccc2Sc2ccccc21,-22%,12%,23%,89µM*,41%[59 µM],-5%
CC1(C)[C@@H](O)C[C@H]2[C@](C)(O)[C@@H]3CC[C@H]4[C@@H](O)[C@@]3(C[C@@H](O)[C@@]21O)C[C@@]4(C)O,nt,nt,nt,22%,29%[59 µM],nt
Cc1ccc(N2CCN(C(=O)c3cn(CC4CCCCC4)nn3)C(C)C2)cc1 (configuration not stated),?,nt,nt,nt,nt,3%
c1cncc([C@@H]2CCCCN2)c1,nt,nt,nt,23%,-2%[21.5 µM],nt
O=C(N/N=C/c1c(O)n(CCc2ccc(F)cc2)c(=O)[nH]c1=O)c1ccccc1,?,-25%,nt,13%,-38%,53%
CC1CCN(CC#CCOc2ccc(Cl)cc2)CC1,35µM*,50µM*,-3%[2.29 µM],-22%,19%[0.501 µM],?
Cn1c(O)c(C=NCCN2CCOCC2)c(=O)n(C)c1=S,-6%,?,nt,-5%,32µM*,5%
CC1CCN(CC(=O)c2ccccc2Cl)CC1,?,-9%,9%,5%,?,12%
C[N+]1(CC(COCc2ccccc2)OC(=O)Cc2ccccc2)CCOCC1 (configuration not stated),?,-6%,6%,15%,8.9µM*,-18%
CN1C2CCC1CC(OC(=O)c1cccc(O)c1)C2 (configuration not stated),-10%,nt,nt,nt,nt,26%
Cc1c(N=Cc2c(O)n(C3CCCCC3)c(=O)[nH]c2=O)c(=O)n(-c2ccccc2)n1C,-9%,4%,-7%,-10%,?,35%
COc1cccc(CNCCc2c[nH]c3ccccc23)c1,3.5µM*,79µM*,nt,-17%,20%[2.33 µM],-25%
O=C1NC(=O)N(CCc2ccc(F)cc2)C(=O)/C1=C/c1cccs1,56µM*,-33%,nt,25µM*,3.2µM*,-4%
Ic1c(C2=CCCCC2)[se]c2ccccc12,nt,nt,nt,-13%,19%,nt
SMILES,JMJD2A Tudor inh,BAZ2B inh,L3MBTL1 inh,Sfp PPTase inh,G9a block,HP1b binding inh
c1cc2cc(c1)C[n+]1ccc(c3ccccc31)NCc1ccc(cc1)CNc1cc[n+](c3ccccc13)C2,nt,nt,nt,2%,nt,nt
Cc1ccccc1-c1ccc2n1Cc1cnnn1-c1ccccc1-2,50µM*,nt,nt,nt,nt,?
CCCCC(CC)COCCCN=Cc1c(O)[nH]c(=S)[nH]c1=O (configuration not stated),-8%,-34%,nt,?,?,73%
O=C(O)c1cc(O)c(O)c(O)c1,nt,nt,nt,8.9µM*!,2µM*,nt
O=C(COc1ccc(Cl)cc1)N1CCN(Cc2ccccc2)CC1,-5%,-5%,2%,3%,5%[59 µM],21%
COc1cccc(N2C(=O)NC(=O)C3(Cc4cc(C)ccc4N(C)C3)C2=O)c1 (configuration not stated),?,5%,2%,-1%,2.8µM*,42%
CCCCCCCCCCCCCCCC[n+]1ccccc1,-9%,nt,nt,50µM*!,-35%[2.33 µM],65%
COc1cc2c3cc1Oc1cc(ccc1O)C[C@@H]1c4c(cc(OC)c(O)c4Oc4cccc(c4)C[C@H]3N(C)CC2)CC[N+]1(C)C,nt,nt,nt,-17%,-1%[21.5 µM],nt
O=C1NC(=O)C2(Cc3ccccc3N3CCCC32)C(=O)N1c1ccc(Cl)cc1 (configuration not stated),?,12%,-10%,-2%,20µM*,15%
CCOC(=O)N1CC(C)N(/[N+]([O-])=N/Oc2ccc([N+](=O)[O-])cc2[N+](=O)[O-])CC1C (configuration not stated),89µM*,nt,nt,-7%,nt,-12%
O=C(/C=C/c1ccccc1)NC(NC(=S)Nc1cccc2cccnc12)C(Cl)(Cl)Cl (configuration not stated),nt,nt,nt,23%,14µM*,nt
CC1CC2CC(=O)C3CCCN4CCCC2[C@]34C1 (some centres not stated),nt,nt,nt,15%,nt,nt
CC(=O)NC(Cc1ccc(N(CCCl)CCCl)cc1)C(=O)NC(CC(C)C)C(=O)O (configuration not stated),-27%,?,-6%,?,50µM*,15%
COc1ccc(OC)c(NC(=O)C2C(C(=O)O)C3(Cl)C(Cl)=C(Cl)C2(Cl)C3(Cl)Cl)c1 (configuration not stated),-19%,-31%,-15%,-1%,45µM*,9%
CN(C)c1ccc(C(O)P(=O)(OCc2ccccc2)c2ccc(N(C)C)cc2)cc1 (configuration not stated),89µM*,40µM*,-1%,-7%,15%[12.7 µM],?
CN(C)CCN(C(=O)c1ccc(S(=O)(=O)N2CCc3ccccc32)cc1)c1nc2ccc(F)cc2s1,?,?,nt,-1%,3.5µM*,5%
CCC1(C)CC(C(N)=S)CCO1 (configuration not stated),56µM*,?,2%,4.5µM*,-138%[12.7 µM],?
CN1C(=O)NC(=O)[C@]2(Cc3ccccc3N3CCN(c4ccccc4)CC32)C1=O (some centres not stated),-33%,-28%,nt,-17%,3.2µM*,11%

# Source: PubChem BioAssay
